# Shown are actives, neighbours in structure and some others; about 9.3% of the full set was active somewhere.
# ELG1 genotoxic = qHTS screen for small molecules that induce genotoxicity in human embryonic kidney (HEK293T) cells expressing luciferase-tagged ELG1; HEK293T ELG1-luciferase reporter, luminescence, 16 h; Potency, µM (doses to about 46 µM), without a hit: at the highest dose activity change, positive = activation, hits mostly activators; actives 1.3% (n = 330,000); AID 504466, 2011; note: % of control where 0% means no effect; nearly all actives have a fitted effect of over 60% in size
#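 Reporter readout depends on ELG1 protein level, which increases with genetic stress. After 16 hr compound exposure at 37 °C, luciferase activity was quantified using ONE-Glo.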
# SMN2 splice up = qHTS Assay for Enhancers of SMN2 Splice Variant Expression | Potency, µM (highest dose often 46.1 µM), inactives show top-dose activity change, positive = activation, actives largely listed as activators | actives 2.8% (n = 210,000) | HEK293 SMN2-luciferase splicing reporter, luminescence, 30-36 h | AID 1458, 2008; note: % of control where 0% means no effect; nearly all actives have a fitted effect of over 55% in size
#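 HEK293 cells carry an SMN2 minigene-luciferase reporter in which exon 7 inclusion puts luciferase in frame. Cells were seeded at 2000 cells/well, attached for 10-12 hours, then exposed to compounds for 30-36 hours at 37C before ONE-Glo luminescence.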
# Rab9 prom act = qHTS Assay for Rab9 Promoter Activators; Huh7 Rab9 promoter-luciferase reporter, luminescence, 24 h; Potency, µM (doses to about 9.22 µM), for inactives: at the highest dose activation, negative = inhibition, most hits filed as activators; actives 2.8% (n = 320,000); AID 485297, 2010; note: % of control where 0% means no effect; nearly all actives have a fitted effect of over 60% in size
#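 Huh7 cells stably carrying a Rab9 promoter-luciferase reporter, 1500 cells per well in OP-MEM I with 10% FBS, treated with compound 24 hours at 37C. Luciferase activity read by luminescence after 10 minutes with Amplite reagent.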
# FLuc counter = qHTS profiling assay for firefly luciferase inhibitor/activator using purifed enzyme and Km concentrations of substrates (counterscreen for miR-21 project) | Potency, µM (top dose mostly 57.5 µM), without a hit: top-dose activity change, negative = inhibition, actives largely listed as inhibitors | Luciferin 4-monooxygenase (Photinus pyralis), P08659 | purified FLuc, Km substrates, luminescence inhibition | actives 6.9% (n = 360,000);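 note: plate controls were vehicle for no effect and reference inhibitor for full effect; nearly all actives have a fitted effect of over 55% in size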
# Target sequence (P08659 whole entry, looked up): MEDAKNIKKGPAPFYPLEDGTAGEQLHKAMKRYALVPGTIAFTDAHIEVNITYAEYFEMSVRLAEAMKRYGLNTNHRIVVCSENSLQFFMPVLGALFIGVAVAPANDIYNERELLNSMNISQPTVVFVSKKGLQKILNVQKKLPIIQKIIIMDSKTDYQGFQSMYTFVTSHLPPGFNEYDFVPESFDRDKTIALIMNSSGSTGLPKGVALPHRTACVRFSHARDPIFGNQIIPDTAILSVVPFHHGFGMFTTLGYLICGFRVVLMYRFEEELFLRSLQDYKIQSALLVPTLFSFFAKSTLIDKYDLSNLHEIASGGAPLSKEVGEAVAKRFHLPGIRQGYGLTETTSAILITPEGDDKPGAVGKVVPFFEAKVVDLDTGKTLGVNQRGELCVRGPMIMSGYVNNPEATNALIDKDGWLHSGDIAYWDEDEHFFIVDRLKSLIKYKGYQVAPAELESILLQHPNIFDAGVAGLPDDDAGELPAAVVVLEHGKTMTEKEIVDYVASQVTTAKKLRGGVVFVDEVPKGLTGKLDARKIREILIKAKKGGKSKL
#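 Biochemical qHTS of compounds, final roughly 60 µM downward over six points, against 10 nM purified firefly luciferase using Km concentrations of substrates (10 uM D-luciferin, 10 uM ATP) in Tris acetate pH 7.5 buffer; luminescence output.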
# ELG1 DNA repair = qHTS screen for small molecules that inhibit ELG1-dependent DNA repair in human embryonic kidney (HEK293T) cells expressing luciferase-tagged ELG1; HEK293T ELG1-luciferase reporter, luminescence, 16 h; DNA damage induced by 5-fluorouridine; Potency, µM (top dose mostly 46.1 µM), for inactives: top-dose activity change, negative = inhibition, usual class: inhibitors; actives 2.3% (n = 330,000); note: % is set by controls: 0 for no effect and ±100 for the full control effect; nearly all actives have a fitted effect of over 55% in size
#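 Reporter activity after DNA damage by 5-fluorouridine is monitored. Compound-treated cells incubate 16 hr at 37 °C, then ONE-Glo is added for 30 min before luminescence reading.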
# NPC1 promoter act = qHTS Assay for NPC1 Promoter Activators. Huh7 NPC1 promoter luciferase reporter, 24 h. Potency, µM (titrated, usually from 9.22 µM), inactives show top-dose activation, actives largely listed as activators. actives 2.4% (n = 320,000). AID 485313, 2010; note: % of control where 0% means no effect; nearly all actives have a fitted effect of over 60% in size
#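 Huh7 cells stably carrying NPC1 promoter–luciferase, plated in Opti-MEM with 10% FBS for 2 h, were exposed to compound in DMSO for 24 h at 37 °C; luciferase reagent was added for 10 min and luminescence read.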
# * = called active by the depositor; ? = inconclusive; / = no result given; [ ] = another dose, or the depositor's remark. Calls come from the whole dose curve; as a rule, active = well fitted curve in the direction sought with a large enough effect; inconclusive = small, poorly fitted or top-dose-only effect, or another doubt; inactive = no such curve, though single readings can be large; an effect the other way counts as inactive or inconclusive. Potency is the fitted concentration of half-maximal effect.
SMILES,ELG1 genotoxic,SMN2 splice up,Rab9 prom act,FLuc counter,ELG1 DNA repair,NPC1 promoter act
Cc1ccc(/C=C2\SC(=S)N(CCC(=O)NCCCN3CCOCC3)C2=O)cc1,-8.0%,/,-2.5%,?,-14.6%,-1.7%
Oc1ccc(C[C@@H]2CNC(=S)N2CCc2cc(C(F)(F)F)cc(C(F)(F)F)c2)cc1,-5.9%,/,0.4%,-0.6%,-28.6%,-0.1%
CC(=O)N1CCN(S(=O)(=O)c2cccc(C(=O)Nc3ccc(OC(F)F)cc3)c2)CC1,-0.5%,/,0.4%,1.9%,?,1.0%
Cc1cccc(NC(=O)/C(C#N)=C/c2ccc[nH]2)c1C,?,/,3.98µM*,-11.8%,?,?
O=C(C[n+]1cc(-c2ccc(F)cc2)n2c1CCC2)N1c2ccccc2Sc2ccccc21,?,76.2%,2.82µM*,2.39µM*,?,?
CC1CCC2(OC1)OC1CC3C4CCC5CC(O)CCC5(C)C4=CCC3(C)C1C2C (configuration not stated),/,1.1%,/,/,/,/
COc1ccc(NC(=O)c2ccc(NC(=O)c3ccncc3)cc2)cc1,10.3µM*,/,-6.7%,0.9%,21.2%,0.5%
O=C(NNC(=S)Nc1ccccc1)c1cc(-c2cccnc2)nc2ccccc12,-3.1%,22.1%,15.7%,13.5µM*,6.7%,-1.0%
O=c1c(Cl)c(Cl)cnn1Cc1ccccc1Cl,-19.1%,?,-36.2%,4.8%,10.3µM*,-20.0%
COc1cccc(Cn2cc(C)cc(NC(=O)NCc3ccccc3)c2=O)c1,4.3%,/,17.9%,2.13µM*,0.0%,14.6%
NC(=O)c1ccc(NC(=O)c2ccc3c(c2)OCO3)cc1,18.4µM*,12.6µM*,1.58µM*,4.78µM*,?,1.26µM*
CCN(C(=O)CN1C(=O)/C(=C/c2ccccc2F)SC1=S)C1CCS(=O)(=O)C1 (configuration not stated),-7.1%,/,-5.0%,?,-23.1%,-6.5%
Cc1occc1C(=O)N/N=C/c1cccnc1,14.6%,16.0%,10.0%,-22.7%,?,11.7%
O=C(O)CCN1C(=O)/C(=C\c2ccncc2)SC1=S,8.0%,-4.5%,-2.2%,-16.5%,12.6%,-7.3%
CN(CC(=O)Nc1ccccc1N1CCOCC1)S(=O)(=O)c1ccc(Cl)cc1,-13.9%,-27.2%,-2.9%,9.2%,25.9µM*,0.8%
COC(=O)c1ccc(Cn2nnc3sc4c(c3c2=O)CCCC4)cc1,/,7.4%,/,-1.2%,/,/
CCOC(=O)Cc1cc(C)[nH]c1C(=O)OCC,4.4%,/,-1.6%,-1.2%,14.0%,-5.5%
CCCCNc1c(-c2cccc(-c3ccc(OC)cc3)c2)nc2ccc(C)cn12,-5.2%,/,9.8%,9.53µM*,3.16µM*,15.9%
CC(=O)c1ccc(N2CCN(C(=O)CCCn3c(=S)[nH]c4cc5c(cc4c3=O)OCO5)CC2)cc1,-2.5%,-23.0%,-10.2%,4.3%,18.4µM*,0.8%
CCOC(=O)N1CCN(C(=O)c2ccc3c(=O)n(Cc4ccc(Cl)cc4)c(=S)[nH]c3c2)CC1,-5.3%,-18.4%,-5.1%,-8.8%,8.2µM*,0.0%
CCn1c(=S)[nH]c2cc(S(=O)(=O)N3CCCCC3)ccc21,9.2µM*,/,-3.5%,7.3%,?,-2.6%
COc1ccccc1CNc1nc(-c2ccco2)nn1S(=O)(=O)c1ccc2ccccc2c1,/,/,/,-9.3%,/,/
O=C(Nc1sc2c(c1C(=O)O)CCCC2)c1ccc(Cl)cc1,-2.1%,/,27.0%,19µM*,?,25.1%
Cc1cccc(N2CCN(C(=O)CCn3c(=S)[nH]c4cc5c(cc4c3=O)OCO5)CC2C)c1 (configuration not stated),-21.5%,-45.7%,-0.7%,-1.3%,10.3µM*,-2.1%
Cc1onc(-c2c(Cl)cccc2Cl)c1C(=O)OCC(=O)c1ccccc1,-2.8%,/,-3.7%,-2.8%,1.3%,-4.6%
SMILES,ELG1 genotoxic,SMN2 splice up,Rab9 prom act,FLuc counter,ELG1 DNA repair,NPC1 promoter act
CCCCC1S/C(=N/N=C/c2ccc(OC)cc2)N(Cc2ccc(OC)cc2)C1=O (configuration not stated),-2.3%,-19.8%,-2.2%,-0.1%,16.9%,-1.4%
Cn1ncc2c(Nc3ccc(Cl)c(Cl)c3)ncnc21,2.3%[9.26 µM],/,14.0%,?,?,7.0%
CC1(C)C(=O)Nc2ccccc2N1C(=O)COc1cc(Cl)ccc1Cl,-1.4%,/,0.2%,8.2%,?,-5.4%
COc1ccc(S(=O)(=O)Nc2c(C)c(C)cc3c2ncn3C)cc1,-6.6%,?,9.7%,-1.6%,1.5%,-27.0%
COc1ccc(-c2noc(C3CCCN(C(=O)c4ccccc4)C3)n2)cc1 (configuration not stated),-0.1%,/,-4.6%,19µM*,-19.8%,0.1%
O=C(N/N=C/c1ccc2c(c1)OCO2)c1ccc(Cl)cc1Cl,2.0%,/,3.0%,?,-6.9%,2.2%
CCN(CC(=O)Nc1cc(Cl)ccc1-n1cncn1)Cc1nc2ccccc2c(=O)[nH]1,-3.3%,/,-1.4%,0.5%,8.2µM*,-1.8%
CC(=O)Nc1ccc2nc(-c3ccccn3)[nH]c2c1,?,11.2µM*,2.82µM*,19µM*,?,3.55µM*
O=C(O)c1ccc(Cl)c(S(=O)(=O)NCC2CCCO2)c1 (configuration not stated),-0.4%,10.0%,2.1%,15.1%,0.0%,1.3%
c1cncc(-c2nc(NCc3ccc4c(c3)OCO4)c3ccccc3n2)c1,-8.6%,/,-0.8%,?,20.6µM*,3.5%
COc1ccc(-c2cn3c(n2)CCC3)cc1,?,12.6µM*,1.58µM*,13.5µM*,?,2.51µM*
CCCc1cc(-c2ccc(O)c(OCC)c2)c(C#N)c(N)n1,?,?,2.6%,-0.8%,?,-1.2%
Fc1ccc(C2CCNCC2COc2ccc3c(c2)OCO3)cc1 (configuration not stated),-7.1%,/,-4.4%,0.6%,?,-10.4%
O=C(O/N=C1/CCCc2occc21)c1ccc(F)cc1,-1.1%,0.3%,2.3%,1.9µM*,14.2%,-5.3%
CC(=O)Nc1cccc(C(=O)Nc2ccccc2C(=O)O)c1,-0.7%,4.8%,8.3%,23.9µM*,7.4%,-0.7%
CCN(CC)CCN1C(=O)C2C(C(=O)Nc3cccc(SC)c3)C3C=CC2(O3)C1C(=O)NC1CCCC(C)C1C (configuration not stated),0.3%,/,-2.9%,2.3%,11.6%,-2.1%
COc1ccccc1C(=O)Nc1ccccc1N1CCN(C(=O)c2ccc(Cl)cc2)CC1,-10.0%,/,-1.3%,-4.2%,14.6µM*,-8.9%
COc1cc(N/N=C(\C)c2ccc(O)c(C)c2)nc(-c2ccccc2)n1,-7.2%,/,-12.1%,15.1µM*,-17.0%,-5.7%
Cc1ccc(C)c(OCCn2c(=O)c3c(ncn3C3CCCC3)n(Cc3ccccc3)c2=O)c1,-6.7%,-22.9%,3.7%,0.4%,20.6µM*,-6.7%
C#CCSc1nnc(-c2ccc([N+](=O)[O-])cc2)o1,16.5%,20.2%,3.16µM*,?,?,26.1%
